Among the data in PubChem BioAssay (NCI) are growth inhibition values, retold here.

The structures appear in SMILES notation. Compounds without any hit were thinned out: in the full panel of roughly 79,000, 15% have a hit. A number with no mark means an inactive call. Activity calls are given as the source filed them. Cut-off read from the data, not from the text of the source: active = growth inhibition above about 70%; inactive = the rest.

The nature of experiment [1]: NCI Yeast Anticancer Drug Screen. Data for the rad50 strain (AID 155).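 Note: 0% = growth of vehicle-only cultures of the same strain.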 To be noted: S. cerevisiae rad50 strain growth inhibition; at 50.0 µM; active compounds read high. The method, boiled down:
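Inhibition values express reduced yeast growth in compound-treated cultures relative to vehicle-treated controls.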

Experiment [2] in a line: NCI Yeast Anticancer Drug Screen. Data for the mec2-1 strain (AID 157). To be noted: S. cerevisiae mec2-1 strain, at 50.0 µM, active compounds read high. The method, boiled down:
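Test agents were screened against the mec2-1 yeast strain, with defined DNA repair or cell cycle alteration. Growth was scored as inhibition against vehicle-only controls.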

Experiment [3] is described as follows: NCI Yeast Anticancer Drug Screen. Data for the sgs1 mgt1 strain (AID 161).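 Note: 0% = growth of cultures given vehicle only.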 To be noted: S. cerevisiae sgs1 mgt1 strain, at 50.0 µM, active compounds read high. An outline of the steps: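 Genetically altered yeast, compound exposure, growth inhibition relative to vehicle.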
The nature of experiment [4]: NCI Yeast Anticancer Drug Screen. Data for the cln2 rad14 strain (AID 165).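 Note: 0% = growth equal to vehicle treated cultures.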 The note with it: S. cerevisiae cln2 rad14 strain, at 50.0 µM, active compounds read high. The method, boiled down: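 Growth of compound-exposed yeast (cln2 rad14 genotype) measured and expressed as inhibition relative to vehicle.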
Experiment [5] can be described thus: NCI Yeast Anticancer Drug Screen. Data for the bub3 strain (AID 167). To be noted: S. cerevisiae bub3 mutant strain, at 50.0 µM, active compounds read high. The method, boiled down:
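Steps: expose the mutant yeast strain to compound; grow alongside vehicle-treated cultures; measure growth; express inhibition against the vehicle cultures.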

Experiment [6] in a line: NCI Yeast Anticancer Drug Screen. Data for the mlh1 rad18 strain (AID 175). To be noted: S. cerevisiae mlh1 rad18 strain growth inhibition; at 50.0 µM; active compounds read high. The method, boiled down:
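In this whole-cell yeast screen, a strain with altered DNA damage repair is challenged with compound, and its growth is measured against matched vehicle-treated controls.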

With `O=Cc1ccnc2ccccc12`, the growth inhibition in experiment [1] is 0.9%; in experiment [2] it was 1%; in experiment [3], 6.25%; in experiment [4], 4%; in experiment [5] it was -3.55%; in experiment [6], 6.85%.

For the compound `Cn1c(=O)c2[nH]c(/N=N\n3ccc4ccccc43)nc2n(C)c1=O`, the growth inhibition in experiment [1] is 2.1%; in experiment [2], 21.6%; in experiment [3], -5.6%; in experiment [4], -8.85%; in experiment [5] it was 24.6%; in experiment [6], 4.1%.

As to `NC(=O)CNC(=O)[C@@H]1CC(OCCC(=O)O)CN1C(=O)C1CCCN1C(=O)OCc1ccccc1` (stereo partly specified), the growth inhibition in experiment [1] was 0.05%; in experiment [2], -0.8%; in experiment [3], 1.8%; in experiment [4], 6.25%; in experiment [5] it was 1.3%; in experiment [6], 6.75%.

`Cn1c(=O)cc2n(C)c3ccccc3n2c1=O`: the growth inhibition was 33.1% in experiment [1]; 18.6% in experiment [2]; 1.2% in experiment [3]; -5.9% in experiment [4]; 6.2% in experiment [5]; 5.8% in experiment [6].

Regarding `CCOC(=O)C(N)C(O)c1ccncc1` (stereo unspecified), the growth inhibition was -8% in experiment [1]; -2.45% in experiment [2]; -4.25% in experiment [3]; -19.8% in experiment [4]; 1.5% in experiment [5]; 2.2% in experiment [6].

`CC(=O)Nc1ccc(-c2nnc(SCC(=O)Nc3ccccc3C)o2)cc1`: the growth inhibition in experiment [1] was -6.55%; in experiment [2] it was -5.25%; in experiment [3], -19.9%; in experiment [4] it was 4.65%; in experiment [5] it was -8.55%; in experiment [6], -18.1%.

In the case of `[N-]=[N+]=N[Si](c1ccccc1)(c1ccccc1)c1ccccc1`, the growth inhibition in experiment [1] was -17.1%; in experiment [2], -11.4%; in experiment [3], 2.35%; in experiment [4], 7.6%; in experiment [5], -7.7%; in experiment [6], 7.25%.

For the compound `O=C1C(NS(=O)(=O)c2ccccc2)=C(N(Cc2ccccc2)Cc2ccccc2)C(=O)c2ccccc21`, the growth inhibition in experiment [1] is 9.1%; in experiment [2], 7.4%; in experiment [3], 26.1%; in experiment [4], 2.1%; in experiment [5] it was 8.95%; in experiment [6], -6.75%.

`COc1c(NC(=O)c2ccc(Cl)c(Cl)c2)cccc1[N+](=O)[O-]`: the growth inhibition in experiment [1] is 7.6%; in experiment [2], -9.1%; in experiment [3], 3.35%; in experiment [4], -2.85%; in experiment [5] it was 1.3%; in experiment [6], -1.3%.

Take `O=[N+]([O-])c1ccc(C=Nc2ccc3c(c2)Cc2ccccc2-3)cc1`: the growth inhibition in experiment [1] was -7.7%; in experiment [2], -16.8%; in experiment [3], 9.9%; in experiment [4], -20.1%; in experiment [5], -16.4%; in experiment [6], 1.25%.

`C[N+](C)(C)/C=C/c1ccccc1`: the growth inhibition in experiment [1] was 30.8%; in experiment [2], -8.2%; in experiment [3], 21%; in experiment [4], -11.3%; in experiment [5] it was 0.2%; in experiment [6], 38.9%.

For `CSC1NN=C(CCC(=O)Nc2ccc(C)cc2)O1` (stereo unspecified), the growth inhibition in experiment [1] was -37.7%; in experiment [2], 5.25%; in experiment [3], 13%; in experiment [4], -21.1%; in experiment [5], -3.8%; in experiment [6], 12.9%.

For the compound `Nc1ccc(S(=O)(=O)CC(=O)N2CCOCC2)cc1`, the growth inhibition is 6.2% in experiment [1]; -10.8% in experiment [2]; 8.3% in experiment [3]; 17.9% in experiment [4]; 4.95% in experiment [5]; 22.5% in experiment [6].

Turning to `C[C@@H]1CC[C@@H](C)[C@](C)(CCc2ccoc2)C/C=C\C=C/1C(=O)O`, the growth inhibition in experiment [1] is 85.2% (active); in experiment [2], 85.8% (active); in experiment [3], 73.8% (active); in experiment [4] it was 84.7% (active); in experiment [5], 68.8%; in experiment [6], 78.2% (active).

As for `O=c1[nH]c(=O)n(C2OC(COP(=O)(O)OP(=O)(O)OC3OC(CO)C(O)C(O)C3O)C(O)C2O)cc1F` (stereo unspecified), the growth inhibition in experiment [1] was 1.15%; in experiment [2], 3.65%; in experiment [3] it was 8.8%; in experiment [4], 18.9%; in experiment [5] it was -15.3%; in experiment [6] it was 9.85%.

As for `CCOC(=O)c1ccc(NC(C)=O)cc1`, the growth inhibition in experiment [1] is 18%; in experiment [2], 9.2%; in experiment [3], 9.3%; in experiment [4] it was -5.45%; in experiment [5], -4.45%; in experiment [6], 12.1%.

Take `CCCCCCCCCCCCCCCCCC(=O)CCCCCCCCCCCCCCCCC`: the growth inhibition in experiment [1] is -17.3%; in experiment [2], -21.7%; in experiment [3], -6.65%; in experiment [4], 13.8%; in experiment [5], -6.2%; in experiment [6], -16.7%.

Take `CN(C)C(=O)c1ccc[n+](CC(=O)Nc2ccccc2)c1`: the growth inhibition in experiment [1] is 0.7%; in experiment [2], -3.85%; in experiment [3], 13.1%; in experiment [4], -1.25%; in experiment [5] it was 4.05%; in experiment [6], -4.4%.

Take `CC(O)C(F)(F)F` (stereo unspecified): the growth inhibition in experiment [1] is 18.2%; in experiment [2] it was -8.8%; in experiment [3] it was 7.65%; in experiment [4], 15.9%; in experiment [5], -3.75%; in experiment [6] it was 21.8%.

In the case of `CN1C(=O)NC(=O)C1(C)C=O` (stereo unspecified), the growth inhibition in experiment [1] was 2.8%; in experiment [2], 0.9%; in experiment [3] it was -2.7%; in experiment [4], 5.95%; in experiment [5] it was 10.9%; in experiment [6] it was -12.1%.

In the case of `CCOC(=O)CC1CN(C(=O)c2ccccc2)CCC12OCCO2` (stereo unspecified), the growth inhibition was -3.4% in experiment [1]; -4.3% in experiment [2]; -4% in experiment [3]; -5.05% in experiment [4]; -2.35% in experiment [5]; -5.3% in experiment [6].
